From PubChem
ST2 IL33 inh = IL1RL1 inhibition | AlphaLISA ST2-Fc/biotin-IL-33 interaction, 1 h | hit rate 2.3% among 78,000 | AID 1259354 | Q01638 | inhibition, % for hits at 17 µM; in the data active means inhibition above about 30%
Target sequence (Q01638 whole entry, looked up): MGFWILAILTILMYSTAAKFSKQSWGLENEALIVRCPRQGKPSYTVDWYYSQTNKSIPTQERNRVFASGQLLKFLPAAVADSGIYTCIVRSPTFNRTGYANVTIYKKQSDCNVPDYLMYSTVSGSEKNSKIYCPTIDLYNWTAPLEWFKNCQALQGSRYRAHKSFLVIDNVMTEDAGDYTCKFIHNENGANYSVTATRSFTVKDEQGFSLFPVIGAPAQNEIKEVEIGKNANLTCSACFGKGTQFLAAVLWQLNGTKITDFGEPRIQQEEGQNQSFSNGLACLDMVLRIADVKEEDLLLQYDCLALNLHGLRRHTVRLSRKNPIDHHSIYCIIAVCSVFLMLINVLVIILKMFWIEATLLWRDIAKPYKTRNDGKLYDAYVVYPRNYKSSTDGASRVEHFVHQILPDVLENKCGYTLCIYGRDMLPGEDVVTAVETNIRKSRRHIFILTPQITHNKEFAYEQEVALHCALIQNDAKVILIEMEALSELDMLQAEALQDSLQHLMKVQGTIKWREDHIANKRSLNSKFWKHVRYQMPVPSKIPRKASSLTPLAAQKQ
Starred values were filed as active, the others as inactive; i = inactive. The entries come from a sample that favours hits as a whole.

SMILES | ST2 IL33 inh
O=C1NCCN(Cc2ccc(F)c(F)c2)C1CC(=O)N1CC=CC1 (centres undefined) | i
CC1(c2ccccc2)OC(=O)C(=Cc2ccc(O)cc2)C(=O)O1 (centres undefined) | i
CSc1nc2n(n1)C(c1ccc(F)cc1)C(C(=O)Nc1ccc(C)cc1C)=C(C)N2 (centres undefined) | i
COc1ccc(/C=C(\C#N)c2nc(-c3cccc([N+](=O)[O-])c3)cs2)cc1O | 35%*
O=C1NN(c2ccc(Br)cc2)C(=O)/C1=C\c1cccn1-c1ccc([N+](=O)[O-])cc1 | 33%*
CN(C)c1ccc(C(=O)Nc2nc3ccc4ccccc4c3s2)cc1 | i
COc1ccccc1CNc1ccc2c(c1)ncn2C(C)(C)C | i
O=C1CC(NS(=O)(=O)N2CCCCC2)CN1CCCc1ccccc1 (centres undefined) | i
COc1ccccc1/C=C(\C#N)c1nc(-c2cccc([N+](=O)[O-])c2)cs1 | i
Cn1c(/C=C/c2ccc(Br)cc2)nc2ccccc2c1=O | i
NNc1ccc2c(Cl)cc(Cl)c(O)c2n1 | 35%*
Cc1cccc(C2=N/C(=C\C=C\c3ccccc3)C(=O)O2)c1 | 37%*
O=[N+]([O-])c1cc(CN2CCOCC2)ccc1O | i
O=C(O)c1cc([N+](=O)[O-])c(C(=O)O)cc1Oc1ccc(Cl)cc1 | i
COc1ccc(C(=O)N(c2ccc(OC)cc2)C2C=CS(=O)(=O)C2)cc1 (centres undefined) | i
COc1ccccc1N1CCN([C@H]2[C@@H]3OC[C@@H](O3)[C@@H](NCc3ccc(-c4ccccc4)cc3)[C@@H]2O)CC1 | i
COc1ccc(/C=c2\sc3nnc(-c4ccccc4Cl)n3c2=O)cc1 | i
CC1CCN(C(=O)C[C@@H]2O[C@H](CNS(=O)(=O)c3ccccc3)[C@@H](O)[C@H]2O)CC1 | i
O=C(CCn1ccccc1=O)N1CCC2(CCCO2)CC1 | i
COc1ccccc1OCCOc1ccc([N+](=O)[O-])cc1/C=C1/C(=O)N(c2ccccc2)N=C1C | i
O=C(CC1=CCNCC1)N1CCC(c2n[nH]c(=O)n2Cc2ccccc2)CC1 | i
Cc1ccc(Cn2c(CNS(=O)(=O)c3ccc(C(C)C)cc3)nc3cccnc32)cc1 | i
CCOc1ccc(-c2nc3s/c(=C\c4ccc(C)o4)c(=O)n3n2)cc1 | i
COc1ccc(Br)cc1/C=C1\N=C(c2ccc(OC)c([N+](=O)[O-])c2)OC1=O | i
COc1ccc(C2CC(c3ccc(Br)cc3)=NN2S(=O)(=O)c2ccccc2)cc1 (centres undefined) | 34%*
SMILES | ST2 IL33 inh
C=CCNC(=O)C[C@@H]1CCN(C(=O)Nc2ccccc2)C[C@@H]1CC | i
CN1CCC(n2cnc(-c3ccccc3)c2-c2cccc3cccnc23)CC1 | 30%*
C=CCn1c(=O)c(-c2ccc3ccccc3n2)cc2ccccc21 | i
Cc1nccc(-c2ccccc2)c1C(=O)NCC1(O)CCCNCC1 (centres undefined) | i
CCOc1ccccc1NC(=O)CCC(=O)Nc1ccc2nc(N3CCOCC3)cc(C)c2c1 | i
N=Nc1[nH]c(N)c2ccccc12 | 46%*
c1cncc(-c2nnc([C@H]3CCNC3)o2)c1 | i
O=C(c1ccccc1[N+](=O)[O-])N1CCCCC1 | i
Cn1ncc([N+](=O)[O-])c1C(=O)Nc1ccc(I)cc1 | i
CCN(CC)CCCN1C(=O)C(=O)C(=C(O)c2ccccc2)C1c1ccc([N+](=O)[O-])cc1 (centres undefined) | i
Cn1cc(C(=O)NCCCN2CCCC2=O)c2c3ccccc3n(C)c2c1=O | i
Cc1ccc2c(c1)N(CC(=O)NCc1ccccn1)C(=O)CO2 | i
C=CCOc1nc2c(c(=O)n(C)c(=O)n2C)n1C | i
CCN(CC)c1ccc2cc(-c3nc4ccccc4s3)c(=O)oc2c1 | i
CCCC(=O)Nc1ccc(Nc2nc(C)cc(N(C)C)n2)cc1 | i
Cc1ccc(-c2noc([C@@H]3C[C@@H](O)CN3Cc3ccc(F)cc3)n2)cc1F | i
Cn1cc(NC(=O)CN2CCOC(Cc3ccccc3)C2)cn1 (centres undefined) | i
O=C(O)c1cccc(N2C(=O)C3C4C=CC(O4)C3C2=O)c1 (centres undefined) | i
Cc1ccc(C(=O)Nc2ccc(Br)cc2)cc1 | i
Oc1oc(-c2ccccc2)nc1C=Nc1cccc(F)c1 | i
O=C(NCc1ccco1)c1ccc2c(c1)N(Cc1cccc(Cl)c1)C(=O)c1ccccc1S2 | i
O=[N+]([O-])c1ccc(-c2cnc(-c3ccccc3)nc2)cc1 | i
Cc1ccc(-c2csc(NC(=O)c3cc(=O)c4ccccc4o3)n2)cc1C | i
O=C1c2ccc(Oc3cccc([N+](=O)[O-])c3)cc2C(=O)N1c1c[nH]c(=O)[nH]c1=O | 31%*
CN(C)c1ccc(C(C2=C(O)CC(C)(C)CC2=O)C2C(=O)CC(C)(C)CC2=O)cc1 (centres undefined) | i
SMILES | ST2 IL33 inh
O=C1C(=Cc2cccn2-c2ccccc2)C(=O)c2ccccc21 | 31%*
CC1CC(C)CN(C(=O)COc2ccc3c(c2)C(=O)CC(C)(C)O3)C1 (centres undefined) | i
CN1C[C@@H](NC(=O)NC2CCCCC2)C[C@H]1c1nc(-c2ccc3c(c2)OCO3)no1 | i
Cc1ccc(S(=O)(=O)/C=C/C#N)cc1 | i
CCc1ccc(S(=O)(=O)N=C2C=CC(=O)c3ccccc32)cc1 | 49%*
Cn1c(=O)[nH]c(=O)c2c1nc(Br)n2CC(N)=O | i
O=C(O)C1CC=CCC1C(=O)Nc1ccccc1 (centres undefined) | i
COc1cccc(CNc2ccc3c(c2)ncn3C)c1O | i
CCCCNC(=O)CN1C(=O)/C(=C/c2ccccc2F)Sc2ccccc21 | i
COCCN(C)C(=O)c1cccc(-n2cc(NC(=O)Cc3cccc(C)c3)cn2)c1 | i
COc1ccccc1NC1=CC(=NS(=O)(=O)c2ccc(C)cc2C)c2ccccc2C1=O | 95%*
CCCOc1ccc(-c2nc3s/c(=C\c4ccco4)c(=O)n3n2)cc1 | i
Cc1ccnc(Nc2nc(-c3ccccc3)cs2)c1 | i
O=C1c2ccccc2C(=O)N1CN(CN1C(=O)c2ccccc2C1=O)C1CC1 | i
O=C(c1ccccc1Br)N1N=C(c2ccc(Br)cc2)CC1c1ccco1 (centres undefined) | i
Cc1ccc(N2NC(=O)/C(=C/c3ccc(-c4cccc([N+](=O)[O-])c4)o3)C2=O)cc1C | 61%*
O=C(c1cn(C/C=C/c2ccccc2)nn1)N1CCC(C(O)c2cccs2)CC1 (centres undefined) | i
O=[N+]([O-])c1ccc(-c2nc3ccccc3o2)cc1 | i
COc1ccccc1/C=C1/SC(=Nc2ccccc2Cl)NC1=O | 33%*
COc1ccc(NC(=O)COc2ccc(Br)cc2Br)c(OC)c1 | i
O=C1c2ccccc2C(=O)C1c1nc2ccccc2[nH]1 | i
Cc1ccc(C(=O)NCCC(=O)N2CCc3nc(C)n(C)c(=O)c3CC2)cc1 | i
Cc1ccc(Cl)cc1NC1=CC(=NS(=O)(=O)c2cccs2)c2ccccc2C1=O | 56%*
CN1CCN(S(=O)(=O)c2ccc([N+](=O)[O-])cc2)CC1 | i
Cc1ccc(N2CN=c3s/c(=C\c4cccnc4)c(=O)n3C2)cc1 | 30%*
CCN(CC)c1ccc(C=Nc2ccc(OC)cc2OC)c(O)c1 | 35%*
O=C(Nc1ccc(F)c(Cl)c1)c1cnc2n(c1=O)CCS2 | i
Cc1ccc(/C=C2\C(=O)NN(c3ccc(Cl)c(Cl)c3)C2=O)s1 | i
Cc1c(C#N)c2ncnc(-c3ccccc3)c2n1Cc1ccccc1 | i
CCC1CCCCN1CCCNC(=O)CN1C(=O)CSc2ccccc21 (centres undefined) | i
